“And” between values parts separate entries of the source, which are not always exact repeats. Identical values can stand only once. Inconclusive results are not listed. The source made the active and inactive calls. Unless noted, calls come from the whole dose curve; as a rule, active = well fitted curve in the direction sought with a large enough effect in the repeat runs; inconclusive = weak or mixed curves; inactive = no such curve, though single readings can be large; an effect the other way counts as inactive or inconclusive.
Experiments:
[1] = qHTS assay to identify small molecule agonists of the estrogen receptor alpha (ER-alpha) signaling pathway in the presence of an antagonist - cell viability counter screen (AID 1259386); note: series mostly up to about 92 µM; nearly all actives have a fitted effect of over 30% in size
Method in brief: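 Compounds tested at 15 concentrations for 22 h at 37C alongside 10.0nM (final) ICI-182,780 antagonist, in VM7Luc4E2 cells grown in phenol red-free, charcoal-stripped medium. Viability read by CellTiter-Fluor fluorescence after 1 h reagent incubation.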

[2] = molecular target: Progesterone receptor (Homo sapiens) (UniProt P06401); assay: qHTS assay to identify small molecule agonists of the progesterone receptor (PR) signaling pathway (AID 1346784; calls by dose curve; note: nearly all actives have a fitted effect of over 30% in size)
Chain of Progesterone receptor (Homo sapiens) (P06401 whole entry, looked up): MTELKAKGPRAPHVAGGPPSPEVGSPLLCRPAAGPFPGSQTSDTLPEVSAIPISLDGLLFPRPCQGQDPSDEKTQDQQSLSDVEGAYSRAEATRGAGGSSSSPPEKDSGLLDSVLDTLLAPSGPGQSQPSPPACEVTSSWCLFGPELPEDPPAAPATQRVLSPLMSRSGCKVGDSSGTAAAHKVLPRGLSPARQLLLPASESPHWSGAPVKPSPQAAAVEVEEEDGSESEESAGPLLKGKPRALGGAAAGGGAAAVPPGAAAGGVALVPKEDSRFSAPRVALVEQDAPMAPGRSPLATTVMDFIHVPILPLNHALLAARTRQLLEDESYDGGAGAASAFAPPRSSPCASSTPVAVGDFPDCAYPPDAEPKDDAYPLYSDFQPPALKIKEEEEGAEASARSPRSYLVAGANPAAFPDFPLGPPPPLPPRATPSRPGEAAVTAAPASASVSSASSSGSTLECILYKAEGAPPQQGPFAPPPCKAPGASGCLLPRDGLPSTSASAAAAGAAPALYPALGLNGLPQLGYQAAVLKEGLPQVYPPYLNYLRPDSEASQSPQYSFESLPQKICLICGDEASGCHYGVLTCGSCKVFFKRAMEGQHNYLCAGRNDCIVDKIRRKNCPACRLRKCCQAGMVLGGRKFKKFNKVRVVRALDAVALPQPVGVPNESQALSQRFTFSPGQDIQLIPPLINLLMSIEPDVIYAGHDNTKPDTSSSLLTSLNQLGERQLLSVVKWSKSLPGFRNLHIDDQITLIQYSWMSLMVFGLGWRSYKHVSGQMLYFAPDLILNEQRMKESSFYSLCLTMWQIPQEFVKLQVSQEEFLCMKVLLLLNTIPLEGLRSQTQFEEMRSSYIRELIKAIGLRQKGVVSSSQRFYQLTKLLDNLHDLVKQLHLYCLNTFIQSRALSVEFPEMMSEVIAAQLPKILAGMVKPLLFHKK
Method in brief: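 Using charcoal-stripped serum (2%) to limit endogenous steroids, PR-UAS-bla HEK 293T cells received compounds for 16 hr at 37C after 6 hr plating; beta-lactamase FRET fluorescence was recorded following 2 hr substrate loading at room temperature.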

[3] = molecular target: Progesterone receptor (Homo sapiens) (UniProt P06401); assay: qHTS assay to identify small molecule antagonists of the progesterone receptor (PR) signaling pathway (AID 1346795; active = well fitted inhibition curve with a large enough effect in the signal ratio in the repeat runs, not every such curve was filed as active; the % refers to the signal ratio)
Method in brief: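 Inhibition of R5020-induced (1 nM final) beta-lactamase reporter signal in PR-UAS-bla HEK293T cells was scored by FRET fluorescence after overnight (16 hr) compound treatment.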

[4] = qHTS assay to identify small molecule agonists of the progesterone receptor (PR) signaling pathway - cell viability counter screen (AID 1346799; calls by dose curve; note: nearly all actives have a fitted effect of over 45% in size; note: potency is the fitted concentration of half-maximal effect)
Method in brief: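 Cytotoxicity in PR-bla HEK293T cells: 16 h compound, 37C; CellTiter-Glo added post-FRET read; luminescence after 30 min RT.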

[5] = qHTS assay to identify small molecule antagonists of the TGF-beta/Smad signaling pathway - cell viability counter screen (AID 1346824); note: nearly all actives have a fitted effect of over 50% in size
Method in brief: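 Cytotoxicity counter-screen run in the same wells as the beta-lactamase Smad reporter read: CellTiter-Glo luminescence after 30 min at room temperature. HEK 293T SBE-bla cells had 5 hr compound exposure at 37 C with TGF-beta1 (0.25 ng/mL stock).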

[6] = qHTS assay to identify small molecule agonists of the TGF-beta/Smad signaling pathway - cell viability counter screen (AID 1346829); note: top concentration of the series differs between compounds; nearly all actives have a fitted effect of over 45% in size
Method in brief: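 HEK 293T SBE-bla line, 5 hr compound exposure at 37 C, multiplexed CellTiter-Glo viability read by luminescence.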

[7] = qHTS assay to identify small molecule agonists of the TGF-beta/Smad signaling pathway (AID 1346859; active = well fitted activation curve with a large enough effect in the signal ratio in the repeat runs, not every such curve was filed as active; the % refers to the signal ratio; note: series mostly up to about 77 µM)
Method in brief: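 Stable Smad binding element-beta-lactamase HEK 293T cells; 5 hr compound exposure at 37 C under 5% CO2; 2 hr room-temperature substrate step; fluorescence excited at 405 nm, collected at 460 nm and 530 nm.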

[8] = molecular target: Thyrotropin-releasing hormone receptor (Homo sapiens) (UniProt P34981); assay: qHTS assay to identify small molecule antagonists of the thyrotropin-releasing hormone receptor (TRHR) signaling pathway (AID 1346877; active = well fitted inhibition curve with a large enough effect in the repeat runs, not every such curve was filed as active; note: series mostly up to about 51 µM)
Chain of Thyrotropin-releasing hormone receptor (Homo sapiens) (P34981 whole entry, looked up): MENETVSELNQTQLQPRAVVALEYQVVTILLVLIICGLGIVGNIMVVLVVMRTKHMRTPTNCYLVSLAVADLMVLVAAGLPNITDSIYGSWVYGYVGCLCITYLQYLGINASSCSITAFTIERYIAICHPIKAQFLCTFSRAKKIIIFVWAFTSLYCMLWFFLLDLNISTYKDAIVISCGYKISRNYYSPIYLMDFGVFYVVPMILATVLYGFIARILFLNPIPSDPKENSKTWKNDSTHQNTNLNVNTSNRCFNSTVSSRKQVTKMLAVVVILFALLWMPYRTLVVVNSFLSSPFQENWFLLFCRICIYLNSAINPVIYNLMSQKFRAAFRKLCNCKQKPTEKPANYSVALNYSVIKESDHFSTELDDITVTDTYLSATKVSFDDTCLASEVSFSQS
Method in brief: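 Antagonist mode: after a 5 min room-temperature compound exposure, cells were stimulated with 1 nM (final) TRH. Dye-loaded TRHR-HEK293 cells were used, and calcium-dependent fluorescence was followed for 3 min, with 15-point titrations run in triplicate.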

[9] = molecular target: Thyrotropin-releasing hormone receptor (Homo sapiens) (UniProt P34981); assay: qHTS assay to identify small molecule agonists of the thyrotropin-releasing hormone receptor (TRHR) signaling pathway (AID 1346891; calls by dose curve;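 note: HEK293 cells expressing TRHR with calcium dye readout; series mostly up to about 58 µM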)
Method in brief: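 In 1536-format, 1500 TRHR-Hek293 cells per well grew 18 h, took up calcium dye for 2 h at 37 °C, received compound, and were read kinetically; 15-point titrations, triplicates.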

[10] = Human pregnane X receptor (PXR) small molecule agonists, qHTS cell viability counter screen (AID 1346977); note: nearly all actives have a fitted effect of over 50% in size
Method in brief: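 Readout is CellTiter-Fluor fluorescence from PXR-Luc HepG2 cells. Plated cells rested 5hr, then were treated with compounds for 24hr at 37C and 5% CO2, with reagent present during the last hour.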

[11] = Caspase-3/7 induction in HepG2 cells by small molecules, qHTS assay (AID 1346978); note: nearly all actives have a fitted effect of over 15% in size
Method in brief: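 Caspase-3/7 induction was measured by Caspase-Glo 3/7 luminescence (30 min, room temperature) after a 17 hr compound exposure of wild-type HepG2 cells seeded at 2,000 per well and pre-incubated 5 hr.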

[12] = Caspase-3/7 induction in CHO-K1 cells by small molecules, qHTS cell viability counter screen (AID 1346979); note: nearly all actives have a fitted effect of over 35% in size
Method in brief: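 To flag cytotoxic compounds, treated CHO-K1 wild-type cells were given CellTiter-Fluor at 16hr and read fluorescently after 1hr at 37C; the caspase-3/7 luminescence was measured in these same wells.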

[13] = Caspase-3/7 induction in CHO-K1 cells by small molecules, qHTS assay (AID 1346980); note: nearly all actives have a fitted effect of over 15% in size
Method in brief: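 Luminescent Caspase-Glo 3/7 read (30min, room temperature) quantified apoptosis induction. Cells were wild-type CHO-K1, treated with compound for 17hr at 37 C and 5% CO2.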

[14] = Caspase-3/7 induction in HepG2 cells by small molecules, qHTS cell viability counter screen (AID 1346981); note: series mostly up to about 92 µM; nearly all actives have a fitted effect of over 30% in size
Method in brief: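 CellTiter-Fluor fluorescence measured viability in the same wells used for Caspase-Glo 3/7. HepG2 (wild type) at 2,000 cells/well were pre-incubated 5 hr, dosed, and given reagent at 16 hr, with 1 hr further at 37C.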

[15] = molecular target: Nuclear receptor subfamily 1 group I member 2 (Homo sapiens) (UniProt O75469); assay: Human pregnane X receptor (PXR) small molecule agonists, qHTS assay (AID 1346982); note: nearly all actives have a fitted effect of over 35% in size; note: potency is the fitted concentration of half-maximal effect
Chain of Nuclear receptor subfamily 1 group I member 2 (Homo sapiens) (O75469 whole entry, looked up): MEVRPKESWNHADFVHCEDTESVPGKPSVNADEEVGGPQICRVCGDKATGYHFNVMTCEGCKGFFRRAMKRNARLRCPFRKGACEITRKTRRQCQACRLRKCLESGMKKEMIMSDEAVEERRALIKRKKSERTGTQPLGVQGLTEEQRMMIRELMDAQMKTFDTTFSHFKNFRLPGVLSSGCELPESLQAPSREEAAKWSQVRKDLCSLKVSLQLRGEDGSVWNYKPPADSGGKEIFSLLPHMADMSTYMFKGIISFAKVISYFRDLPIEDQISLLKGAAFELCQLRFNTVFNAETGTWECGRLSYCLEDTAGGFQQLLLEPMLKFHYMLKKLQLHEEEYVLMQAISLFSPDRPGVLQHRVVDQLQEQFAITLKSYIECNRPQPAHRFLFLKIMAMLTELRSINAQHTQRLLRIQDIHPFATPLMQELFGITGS
Method in brief: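 Agonist mode: luminescence from ONE-Glo after 24 h compound exposure at 37C in HepG2 cells carrying hPXR-responsive CYP3A4 luciferase, plated in charcoal-stripped serum medium 5 h beforehand.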

[16] = qHTS assay to identify small molecule antagonists of the progesterone receptor (PR) signaling pathway - cell viability counter screen (AID 1346798); note: nearly all actives have a fitted effect of over 50% in size; note: potency is the fitted concentration of half-maximal effect
Method in brief: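 ATP content as viability readout: CellTiter-Glo luminescence, 30 min room temperature, in PR-UAS-bla HEK293T cells after 16 hr compound/R5020 treatment at 37C and 5% CO2.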

[17] = molecular target: Nuclear receptor subfamily 1 group I member 2 (Rattus norvegicus) (UniProt Q9R1A7); assay: Rat pregnane X receptor (rPXR) activation by small molecules, qHTS assay (AID 1346983); details: rPXR luciferase reporter cells, One-Glo luminescence, 24 h; max activation: active compounds read high; note: nearly all actives have a fitted effect of over 20% in size
Chain of Nuclear receptor subfamily 1 group I member 2 (Rattus norvegicus) (Q9R1A7 whole entry, looked up): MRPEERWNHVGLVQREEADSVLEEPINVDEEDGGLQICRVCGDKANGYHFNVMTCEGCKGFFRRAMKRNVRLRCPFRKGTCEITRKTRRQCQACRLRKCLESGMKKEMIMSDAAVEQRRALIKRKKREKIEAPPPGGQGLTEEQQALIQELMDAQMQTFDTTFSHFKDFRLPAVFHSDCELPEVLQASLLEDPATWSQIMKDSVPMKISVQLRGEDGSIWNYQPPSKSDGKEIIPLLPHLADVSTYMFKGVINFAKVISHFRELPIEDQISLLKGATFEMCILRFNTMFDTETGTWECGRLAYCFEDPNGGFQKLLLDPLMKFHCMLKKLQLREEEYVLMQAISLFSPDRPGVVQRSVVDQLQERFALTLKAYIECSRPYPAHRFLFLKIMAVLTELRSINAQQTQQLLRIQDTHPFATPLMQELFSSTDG
Method in brief: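 Luminescent readout (One-Glo luciferase, 30 min room temperature) followed 24 hr compound treatment at 37 C of rPXR cells plated 2,000 per well and preincubated 5hr; qHTS format with compounds delivered in DMSO.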

[18] = molecular target: Nuclear receptor subfamily 1 group I member 2 (Homo sapiens) (UniProt O75469); assay: CYP3A4 induction through human pregnane X receptor (PXR) by small molecules, qHTS assay (AID 1346984); note: nearly all actives have a fitted effect of over 40% in size
Method in brief: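 Read-out is luminescence after One-Glo addition, following a 3 hr, 37C incubation with Luciferin-IPA CYP3A4 substrate (3uM final). Before that, compounds were on DPX-2 cells (HepG2 co-transfected with PXR element plus CYP3A4-promoter luciferase) for 24 hr at 37C.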

[19] = molecular target: Nuclear receptor subfamily 1 group I member 2 (Homo sapiens) (UniProt O75469); assay: Human pregnane X receptor (PXR) activation by small molecules, qHTS assay (AID 1346985); note: nearly all actives have a fitted effect of over 40% in size
Method in brief: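 DPX-2 cells (HepG2 co-transfected with a PXR response element and a CYP3A4-promoter luciferase construct) were seeded at 2,000 per well, rested 5 hr at 37C, then exposed to DMSO-dissolved compounds for 24 hr. Activation was read as luciferase luminescence.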
% is set by controls: 0 for no effect and ±100 for the full control effect.

CCCCCCCCCCCl
inactive: outcome [1] | Potency [2] | Potency [3] | Potency [4] | outcome [5] | outcome [6] | outcome [7] | outcome [8] | outcome [9] | Potency [10] | outcome [11] | Potency [12] | outcome [13] | outcome [14] | Potency [15]

Nc1cc(N)cc(C(=O)O)c1
active: Potency [15] 34.4 µM
inactive: outcome [1] | Potency [2] | Potency [16] | Potency [4] | outcome [5] | outcome [6] | outcome [7] | Potency [10] | outcome [11] | Potency [12] | outcome [13] | outcome [14]

CCn1c(=O)c2c(nc(/C=C/c3ccc(OC)c(OC)c3)n2C)n(CC)c1=O
active: Potency [15] 26.6 µM
inactive: outcome [1] | Potency [2] | Potency [3] | outcome [5] | outcome [6] | outcome [7] | outcome [8] | outcome [9] | Potency [10] | outcome [11] | outcome [13] | outcome [14]

Cc1ccc(Nc2ccc(O)c3c2C(=O)c2ccccc2C3=O)cc1
inactive: outcome [1] | Potency [2] | Potency [3] | Potency [16] | outcome [5] | outcome [6] | outcome [7] | outcome [8] | outcome [9] | outcome [11] | Potency [12] | outcome [13] | outcome [14] | Potency [15]

Nc1[nH]c(=O)ncc1F
inactive: outcome [1] | Potency [2] | Potency [3] | Potency [16] | Potency [4] | outcome [5] | outcome [6] | outcome [7] | Potency [10] | outcome [11] | Potency [12] | outcome [13] | Potency [15] | max activation [17] -0.668% | Potency [18] | Potency [19]

OCCCCCCO
active: Potency [16] 61.9 µM | Potency [4] 19.6 µM
inactive: outcome [1] | outcome [5] | outcome [6] | outcome [7] | outcome [8] | outcome [9] | Potency [10] | outcome [11] | Potency [12] | outcome [13] | outcome [14] | Potency [15]

O=c1[nH]c(=O)n([C@H]2O[C@H](CO)[C@@H](O)[C@@H]2O)cc1/C=C\Br
inactive: outcome [1] | Potency [2] | Potency [3] | Potency [16] | Potency [4] | outcome [5] | outcome [6] | outcome [7] | outcome [9] | Potency [10] | outcome [11] | Potency [12] | outcome [13] | Potency [15]

C/C=C1\C(=O)C[C@H]2[C@@H]3CCC4=CC(=O)CC[C@]4(C)[C@H]3CC[C@]12C
inactive: outcome [1] | outcome [5] | outcome [6] | outcome [11] | outcome [13] | outcome [14]

COc1cc(C(=O)N2CCOCC2)cc(OC)c1OC
inactive: outcome [1] | Potency [16] | Potency [4] | outcome [5] | outcome [6] | outcome [7] | Potency [10] | outcome [11] | outcome [13] | Potency [15] | max activation [17] -6.89% and 0.152% | Potency [18] | Potency [19]

Reference: PubChem BioAssay (Tox21)
